Vaccinia Venus – qHTS for Stage-Specific Inhibitors of Vaccinia Orthopoxvirus: Venus Reporter Primary qHTS. Vaccinia virus Venus reporter expression, fluorescence. Potency, µM (doses to about 36.5 µM), without a hit: at the top dose activity change, negative = inhibition, hits mostly inhibitors. 330,000 compounds, 0.46% hits. AID 720580, 2013; calls by dose curve; tested in A549 cells; also: nearly all actives have a fitted effect of over 30% in size
Pf growth 96h – Primary qHTS for delayed death inhibitors of the malarial parasite plastid, 96 hour incubation. P. falciparum luciferase reporter growth, 96 h. Potency, µM (top dose mostly 28.7 µM), without a hit: at the highest dose activity change, negative = inhibition, usual class: inhibitors. 320,000 compounds, 6.9% hits
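Plates of compound plus infected erythrocytes (2% hematocrit, 0.05% parasitemia final) incubate 96 hours, 37 C, 5% CO2. Detection reagent added; reduced luminescence from the parasites' luciferase reporter flags inhibition.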
AMA1-RON2 inh – qHTS for Inhibitors of AMA1-RON; Towards Development of Antimalarial Drug Lead: Primary Screen; AlphaScreen AMA1-biotinylated RON2 peptide binding; Potency, µM (highest dose often 58.2 µM), without a hit: at the highest dose activity change, negative = inhibition, most hits filed as inhibitors; 360,000 compounds, 0.2% hits;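 also: 0% = vehicle wells and -100% = peptide control; nearly all actives have a fitted effect of over 45% in size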
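AMA1 (3D7) with his tag at 25 nM final met compounds first, then biotinylated RON2 peptide at 25 nM; detection used donor plus acceptor beads, 10 µg/mL apiece, read by AlphaScreen after 30 min at room temperature.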
Pf growth 48h – Primary qHTS for delayed death inhibitors of the malarial parasite plastid, 48 hour incubation; AID 504832, 2011; P. falciparum luciferase growth in erythrocytes, 48 h; 310,000 compounds, 5.9% hits; Potency, µM (doses to about 28.7 µM), for inactives: at the highest dose activity change, negative = inhibition, usual class: inhibitors
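Read-out is firefly luciferase luminescence from an integrated reporter in P. falciparum, so falling signal marks reduced parasite growth. Infected erythrocytes were at 2% hematocrit and 0.1% parasitemia (final) in Albumax-supplemented RPMI 1640.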
VACV mCherry inh – qHTS for Stage-Specific Inhibitors of Vaccinia Orthopoxvirus: mCherry Reporter Primary qHTS. 310,000 compounds, 0.63% hits. AID 720579, 2013. Potency, µM (top dose mostly 36.5 µM), inactives show at the top dose activity change, negative = inhibition, hits mostly inhibitors. Vaccinia virus mCherry reporter infection, fluorescence; calls by dose curve; tested in A549 cells; also: nearly all actives have a fitted effect of over 35% in size
* marks the source's active call; other numbers are inactive results; i = inactive; ? = inconclusive; · = not tested or not shown; [ ] = remark or other dose. Rows were chosen to be rich in hits. Some 8.7% of all compounds tested hit in one or more screens of this group. Unless noted, calls follow the shape of the dose curve; as a rule, active = well fitted curve in the direction sought with a large enough effect; inconclusive = small, poorly fitted or top-dose-only effect, or another doubt; inactive = no such curve, though single readings can be large; an effect the other way counts as inactive or inconclusive. Unless noted, % is scaled to controls: 0 for no effect and ±100 for the full control effect; potency is read from the fitted curve at half-maximal effect.

SMILES	Vaccinia Venus	Pf growth 96h	AMA1-RON2 inh	Pf growth 48h	VACV mCherry inh
C#Cc1ccc(CN2CCC(C(=O)Nc3ccc(Oc4ccccc4)nc3)CC2)cc1	·	2.3µM*	-5%	?	·
Cc1cccc(N2C(=O)c3cccc4c(N5CCCCC5)c([N+](=O)[O-])cc(c34)C2=O)c1C	-7%	372%	-1%	-16%	-7%
N#Cc1cccc(S(=O)(=O)N2CCN(c3ccnc4cc(Cl)ccc34)CC2)c1	·	2.3µM*	-10%	13µM*	·
O=S(=O)(CCc1nc2ccccc2o1)c1ccc2ccccc2c1	-25%	·	1%	5%	·
Cc1ccc(S(=O)(=O)N2CCCC(C(=O)NC3CCCC3)C2)cc1Cl (stereo not given)	-6%	?	1%	-23%	-5%
CN(Cc1ccccc1)C(=O)COC(=O)C1CCN(S(=O)(=O)c2ccc3c(c2)OCCO3)CC1	-3%	-35%	15%	-6%	-5%
O=C(NCc1cccs1)c1ccc2c(c1)N(Cc1cccc(F)c1)C(=O)c1ccccc1S2	-6%	·	·	·	-18%
CC(=O)c1cccc(NC(=O)C(CC(C)C)NC(=O)C2CCCCC2)c1 (stereo not given)	·	-4%	2%	5.9µM*	·
CC(=O)N1CCC[C@H]1C(=O)N1CCc2c(cnc(C)c2CNC(=O)/C=C/c2cccs2)C1	3%	·	·	·	-3%
COc1ccc2c(c1)CCC/C2=N\Nc1nc(C(=O)NN)cs1	-18%	?	33%	10µM*	?
CCS(=O)(=O)N1CCC(C(=O)NCCc2ccccc2)CC1	-7%	1.5µM*	1%	27%	-12%
Cc1nc2c(c(C)c1CCC(=O)NCc1ccc(Cl)cc1)c(=O)n(C)c(=O)n2C	-6%	·	·	·	-7%
Cc1ccc(CNC(=O)c2cccnc2)cc1	·	·	4%	·	·
Cc1cc2cc(C)c3nnc(SCC(=O)N4CCCc5ccccc54)n3c2cc1C	·	30%	·	-11%	·
COc1ccccc1C(=O)N(Cc1nc(-c2cccc(C)c2)no1)C(C)C	5%	·	·	·	-5%
O=C(NC1CCCN(Cc2ccc(Cl)cc2)C1)c1ccccc1C(F)(F)F (stereo not given)	-7%	4.7µM*	0%	?	i
O=C(CCCN1C(=O)c2ccccc2C1=O)Nc1c2c(nc3c1CCC3)CCC2	-5%	0.47µM*	14%	?	-2%
COc1ccc(OC)c(NC(=O)c2cnc(Nc3ccccc3OC)c3ccccc23)c1	?	17%	-16%	10µM*	?
COc1cc(OC)cc(N2C(=O)CSCC2=O)c1	·	25%	-8%	2.6µM*	·
CC(=O)c1ccc(NC(=O)Nc2nnc(N3CCCC(C)C3)s2)cc1 (stereo not given)	-26%	·	·	·	-16%
COc1cccc(CNC(=O)CCn2cccn2)c1	-7%	·	·	·	-7%
COc1cccc(NC(=O)Nc2nnc(N3C(C)CCCC3C)s2)c1 (stereo not given)	10%	?	2%	13µM*	i
CCOC(=O)c1c(NC(=O)CCCOc2ccc(Cl)cc2)sc2c1CCC2	-1%	·	·	·	-8%
O=C(N1CCN(Cc2ccccc2)CC1)C(Cl)(Cl)Cl	-28%	44%	2%	10µM*	?
Cc1ccc(CSc2nnc(-c3cccc(S(=O)(=O)N4CCOCC4)c3)n2C2CCCC2)cc1	-27%	8.3µM*	5%	9.3µM*	-20%
SMILES	Vaccinia Venus	Pf growth 96h	AMA1-RON2 inh	Pf growth 48h	VACV mCherry inh
COc1ccc(OC)c(NC(=S)N2CCC(C(O)(c3ccccc3)c3ccccc3)CC2)c1	-10%	?	-5%	9.3µM*	i
O=C(c1cc(-c2ccccc2Cl)nc2ccccc12)N1CCN(c2ccccn2)CC1	·	·	-1%	·	·
COc1ccccc1CCC(=O)N1CCN(S(=O)(=O)c2cc(C(F)(F)F)ccc2Cl)CC1	·	3.7µM*	-7%	?	·
Fc1ccc(OCCCCCn2ccnc2)cc1	-3%	4.1µM*	2%	-24%	-27%
CC(C)c1ccc(Nc2nc(NCc3ccco3)nc(N3CCOCC3)n2)cc1	?	33%	-5%	13µM*	·
Cc1ccccc1-c1nnc(NC(=O)c2ccc(N3C(=O)CCC3=O)cc2)s1	-9%	9.3µM*	12%	-26%	-11%
COc1ccc(S(=O)(=O)N2CCN(S(=O)(=O)c3ccc(C(F)(F)F)cc3)CC2)cc1C	-19%	12µM*	-8%	1%	-15%
COc1cc([N+](=O)[O-])c(OC)cc1SCc1n[nH]c(=S)n1-c1ccc(F)cc1	-9%	1.7µM*	10%	-27%	i
Cc1ccc(S(=O)(=O)N2CCCc3cc(NS(=O)(=O)c4cc(F)ccc4F)ccc32)cc1	-4%	·	·	·	-12%
CCCn1c(CNC(=O)c2ccccc2)nc2ccccc21	-6%	2.9µM*	3%	2%	?
O=C(Nc1ccc(S(=O)(=O)NC2=NCCCCC2)cc1)c1cccs1	·	·	-2%	·	·
COc1cc(OC)c(NC(=O)c2c(C)oc3ncn(C)c(=O)c23)cc1Cl	-3%	·	·	·	-3%
Oc1ccc(CNc2ccccc2)c2cccnc12	·	38%	-74%	?	·
CCOC(=O)C1=NN(c2ccccc2)C2(S1)SC(C(C)=O)=C(C)N2c1ccccc1 (stereo not given)	·	·	?	0%	·
COc1ccccc1CNC(=O)c1cnn(-c2ccc(F)cc2F)c1C1CCN(C(=O)OC(C)(C)C)CC1	-12%	·	·	·	-11%
CCCCn1c(=O)n(CC(=O)Nc2ccc(C)c(Cl)c2)c(=O)c2c1ncn2Cc1ccco1	-24%	4.7µM*	0%	12µM*	-7%
CCO[C@@H]1OC(C(=O)N2CCN(Cc3ccccc3)CC2)=C[C@H](c2ccc(C(F)(F)F)cc2)[C@H]1CCCO	?	15µM*	47%	?	i
Cc1cc(-c2ccc(C)c(S(=O)(=O)NCc3cccs3)c2)on1	-26%	·	·	·	-26%
O=C1c2ccccc2C(=O)N1CN(C(=O)c1ccccc1[N+](=O)[O-])c1ccc(F)cc1	-18%	?	-6%	12%	-2%

Screening results deposited in PubChem by National Center for Advancing Translational Sciences (NCATS).
